The sample as a whole holds a higher share of hits than the screen did.
FLuc inh: blocks Photinus pyralis firefly luciferase activity | P08659 | purified firefly luciferase, luminescence, 8 min | Potency, µM (titrated, usually from 57.1 µM), for the others: top-dose activity change, negative = inhibition, most hits filed as inhibitors | actives 2.2% (n = 72,000); also: potency is read from the fitted curve at half-maximal effect; % is scaled to controls: 0 for no effect and ±100 for the full control effect; nearly all actives have a fitted effect of over 40% in size
Target sequence (P08659 whole entry, looked up): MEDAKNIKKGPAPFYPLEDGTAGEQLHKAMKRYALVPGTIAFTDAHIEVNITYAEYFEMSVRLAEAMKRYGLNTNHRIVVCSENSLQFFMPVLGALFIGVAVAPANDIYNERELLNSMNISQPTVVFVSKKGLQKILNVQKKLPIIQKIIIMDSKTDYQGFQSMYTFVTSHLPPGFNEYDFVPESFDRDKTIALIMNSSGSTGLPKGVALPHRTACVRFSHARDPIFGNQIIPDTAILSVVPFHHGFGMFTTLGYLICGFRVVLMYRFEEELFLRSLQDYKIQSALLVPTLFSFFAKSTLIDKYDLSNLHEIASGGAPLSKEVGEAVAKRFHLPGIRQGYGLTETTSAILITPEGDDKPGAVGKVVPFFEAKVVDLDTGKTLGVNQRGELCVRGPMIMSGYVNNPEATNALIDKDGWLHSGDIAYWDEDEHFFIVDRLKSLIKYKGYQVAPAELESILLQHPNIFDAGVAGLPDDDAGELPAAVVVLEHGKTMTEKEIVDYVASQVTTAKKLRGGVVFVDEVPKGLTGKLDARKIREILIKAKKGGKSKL
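qHTS concentration-response profiling: light output of P. pyralis luciferase with luciferin and 10 uM ATP, imidazole buffer pH 7.2. Read by luminescence after 8-min room-temperature incubation.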
p53ts 39C tox: p53ts cell cytotoxicity, nonpermissive temperature; Potency, µM (highest dose often 46.1 µM), without a hit: at the top dose activity change, negative = cell killing, most hits filed as cytotoxic; actives 1.5% (n = 130,000); AID 902; H1299-p53A138V viability at 39C, ATP luminescence, 24 h; also: potency is read from the fitted curve at half-maximal effect; % is scaled to controls: 0 for no effect and ±100 for the full control effect; nearly all actives have a fitted effect of over 55% in size
p53ts 32C kill: p53ts cell cytotoxicity, permissive temperature | H1299-p53A138V at 32C, ATP luminescence viability, 24 h | Potency, µM (highest dose often 46.1 µM), without a hit: top-dose activity change, negative = cytotoxicity, most hits filed as cytotoxic | actives 0.93% (n = 130,000) | AID 924;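 also: potency is read from the fitted curve at half-maximal effect; 0% = DMSO and -100% = full killing by reference compound; nearly all actives have a fitted effect of over 55% in size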
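Cells: H1299 p53ts (A138V), 600/well, pre-incubated 16–30 h at 37C. Cpd up to 46 uM, 24 h, 32C. Readout: ATPlite luminescence, 20 min RT. Normalization: DMSO vs tamoxifen 100 uM. AC50 by Hill equation.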
IkB signaling: inhibitors of IkB signaling in ABC-DLBCL cells; ABC-DLBCL IkBa-CBG/CBR dual luciferase ratio, 4 h; response scale: scaled: untreated 0%, proteasome inhibitor 100%; Potency, µM (series often up to 57.1 µM), without a hit: top-dose IkBa stabilization activation; actives 0.04% (n = 110,000); AID 445; active = well fitted curve in the direction sought with a large enough effect in the signal ratio, not every such curve was filed as active; inconclusive = small, poorly fitted or top-dose-only effect, or a change in a side signal; the % refers to the signal ratio;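 also: potency is read from the fitted curve at half-maximal effect; the direction sought is a rising ratio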
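Luminescence ratio of IκBα-fused green versus native red beetle luciferase in OCI-Ly3 cells, 4 h post-doxycycline with compound; red signal alone, scaled from basal (0%) to zero light (-100%), flagged nonspecific or cytotoxic effects.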
IMPase cell inh: membrane-permeable compound that blocks inositol monophosphatase. AID 901. P97697. inhibition (IP1 accumulation), % at 46.1 µM. 120,000 tested, under 10 active. CHO-M1 cells, IP1 accumulation, HTRF TR-FRET ratio; active = well fitted curve in the direction sought with a large enough effect in the signal ratio, not every such curve was filed as active; inconclusive = small, poorly fitted or top-dose-only effect, or a change in a side signal; inactive = no such curve, though single readings can be large or run the other way; the % refers to the signal ratio;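 also: cells stimulated with carbachol in lithium chloride buffer; plate controls were DMSO basal wells for no effect and reference inhibitor wells for full effect; higher means more IMPase inhibition seen as more IP1 and lower FRET ratio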
Target sequence (P97697 whole entry, looked up): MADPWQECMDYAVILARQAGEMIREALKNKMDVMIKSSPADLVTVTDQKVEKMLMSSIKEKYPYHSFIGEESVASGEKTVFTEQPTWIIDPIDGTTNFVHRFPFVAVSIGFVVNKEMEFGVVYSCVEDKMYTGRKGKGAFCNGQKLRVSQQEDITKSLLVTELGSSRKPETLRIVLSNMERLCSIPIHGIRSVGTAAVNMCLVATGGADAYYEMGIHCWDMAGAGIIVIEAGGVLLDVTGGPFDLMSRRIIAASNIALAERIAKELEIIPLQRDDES
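CHO-M1 cells (CHO stably expressing M1 receptor), compound up to 46 uM final, stimulated with carbachol (50 uM as added) in buffer with 50mM LiCl, pH 7.4, 30 min at 37C. Cytosolic IP1 read by TR-FRET; AC50 from Hill fits.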
Hsp90 Hop PPI: changes Hsp90-Hop TPR2A binding signal, up or down; AlphaScreen TPR2A-His6 binding biotin-Hsp90 C-terminal peptide; Potency, µM (highest dose often 57 µM), inactives show at the top dose activity change, negative = inhibition; actives 0.44% (n = 71,000); AID 595; active = well fitted curve in either direction with a large enough effect; inconclusive = small, poorly fitted or top-dose-only effect, or another doubt; also: potency is read from the fitted curve at half-maximal effect; % is scaled to controls: 0 for no effect and ±100 for the full control effect
* marks the source's active call; other numbers are inactive results; [ ] = dose if it differs, or a comment. Unless noted, calls follow the shape of the dose curve; as a rule, active = well fitted curve in the direction sought with a large enough effect; inconclusive = small, poorly fitted or top-dose-only effect, or another doubt; inactive = no such curve, though single readings can be large; an effect the other way counts as inactive or inconclusive.

Results for Cc1cccc(OCC(=O)Nc2ccc(-c3nc4cc(C)ccc4o3)c(O)c2)c1 ?
p53ts 39C tox: 10µM*; p53ts 32C kill: -25.4%; IkB signaling: 3.0%; IMPase cell inh: inconclusive

What do the screens show for `O=C(Cn1ncc2c(=O)oc3ccccc3c21)Nc1cc(F)ccc1F`?
p53ts 39C tox: 6.31µM*; p53ts 32C kill: 2.9%; IkB signaling: 1.5%

Results for O=C(Nc1nc(-c2ccccn2)cs1)c1ccc(Cl)s1 ?
FLuc inh: -26.3%; p53ts 39C tox: 4.1%; p53ts 32C kill: 16.1%; IkB signaling: 1µM*; IMPase cell inh: 1.2; Hsp90 Hop PPI: 7.94µM*

What do the screens show for `COc1cccc(NC(=O)c2oc3ccccc3c2NC(=O)C(C)(C)C)c1`?
FLuc inh: -0.3%; p53ts 39C tox: 1.8%; p53ts 32C kill: 5.0%; IkB signaling: inconclusive; IMPase cell inh: inconclusive; Hsp90 Hop PPI: 14.3%

Results for COc1ccc(CCNC(=O)C(C)n2nc(C)c3sc4ccccc4c3c2=O)c(OC)c1 (stereo not given) ?
p53ts 39C tox: 12.6µM*; p53ts 32C kill: inconclusive; IkB signaling: inconclusive

What do the screens show for `CCOc1ccccc1N(C)C(=O)c1c2c(nc3ccccc13)C(=O)N(C1CCCCC1)C2`?
p53ts 39C tox: -10.5%; p53ts 32C kill: -3.9%; IkB signaling: inconclusive

Results for COc1ccc(NS(=O)(=O)c2ccc3[nH]c4c(c3c2)CCCC4)cc1Cl ?
p53ts 32C kill: 6.2%

What do the screens show for `CCc1ccc(C2=CC(c3cccc(OC)c3OC)n3c(nc4ccccc43)N2)cc1` (stereo not given)?
p53ts 39C tox: 15.8µM*; p53ts 32C kill: 10µM*; IkB signaling: inconclusive

What do the screens show for `Cc1nc2ccc(N)cc2s1`?
FLuc inh: 2.6%; p53ts 39C tox: 17.2%; p53ts 32C kill: -6.6%; IkB signaling: 2.3%; IMPase cell inh: 4.4; Hsp90 Hop PPI: -2.2%

Results for O=C(Nc1nc2ccc(F)cc2s1)c1nc(S(=O)(=O)Cc2ccccc2)ncc1Cl ?
p53ts 39C tox: inconclusive; p53ts 32C kill: inconclusive; IkB signaling: -3.8%

How did Cc1ccc(SCc2cn3c(C)csc3n2)cc1 do in these assays?
FLuc inh: 15.8µM*; p53ts 39C tox: 12.6µM*; p53ts 32C kill: inconclusive; IkB signaling: inconclusive; IMPase cell inh: 9.2; Hsp90 Hop PPI: -3.5%

Results for CCc1nnc(NC(=O)CSc2nc3c(cc2C#N)CCCC3)s1 ?
FLuc inh: inconclusive; p53ts 39C tox: 1.58µM*; p53ts 32C kill: 0.794µM*; IkB signaling: -0.4%; IMPase cell inh: inconclusive; Hsp90 Hop PPI: 0.8%

What do the screens show for `CCOc1cccc(-c2nc3cc(C)ccc3o2)c1`?
FLuc inh: 7.94µM*; p53ts 39C tox: inconclusive; p53ts 32C kill: 15.8µM*; IkB signaling: 2.3%; IMPase cell inh: 2.6; Hsp90 Hop PPI: inconclusive

How did CCOc1ccc(/C=C/c2nc3ccccc3n2S(=O)(=O)c2ccc(Br)cc2)cc1 do in these assays?
p53ts 39C tox: 7.94µM*; p53ts 32C kill: 7.94µM*; IkB signaling: inconclusive

How did Cc1cc(OCCCn2c(CCNC(=O)C3CCCCC3)nc3ccccc32)ccc1Cl do in these assays?
p53ts 39C tox: 12.6µM*; p53ts 32C kill: inconclusive; IkB signaling: inconclusive

What do the screens show for `C[C@@]12CC[C@@H]3[C@H](CCC4=CC(=O)CC[C@]43C)[C@@H]1CC[C@@H]2C(=O)COS(=O)(=O)c1ccc(Br)cc1`?
FLuc inh: 2.8%[11.4 µM]; p53ts 39C tox: 17.1%[9.22 µM]; p53ts 32C kill: 10.0%[9.22 µM]; IkB signaling: 0.8%[11.4 µM]; Hsp90 Hop PPI: -4.6%[11 µM]

Results for S=C(c1ccc(-c2cccc(Cl)c2)o1)N1CCOCC1 ?
FLuc inh: 12.6µM*; p53ts 39C tox: -23.2%; p53ts 32C kill: inconclusive; IkB signaling: 1.2%; IMPase cell inh: 10.8; Hsp90 Hop PPI: -29.6%

What do the screens show for `COC(=O)c1cc(=O)c(O)c2c(O)c(O)ccc2c1`?
p53ts 39C tox: 1.2%; p53ts 32C kill: 0.9%

What do the screens show for `COc1cc(-c2cc(C(=O)O)c3cc4c(cc3n2)OCCO4)cc(OC)c1OC`?
IMPase cell inh: -19.2

How did CC(C)(CO[C@H]1C[C@H]2CC[C@@]1(C)C2(C)C)[N+](=O)[O-] do in these assays?
FLuc inh: 2.8%[11.4 µM]; p53ts 39C tox: 4.5%[9.22 µM]; p53ts 32C kill: -4.7%[9.22 µM]; IkB signaling: 0.9%[11.4 µM]; Hsp90 Hop PPI: -3.2%[11 µM]

What do the screens show for `COc1ccc(NC(=O)c2cc(CC(C)C)on2)cc1OC`?
FLuc inh: -19.9%; p53ts 39C tox: -3.6%; p53ts 32C kill: -3.5%; IkB signaling: -3.1%; IMPase cell inh: 14.5; Hsp90 Hop PPI: -6.3%[2.3 µM]

How did O=C(NCCc1ccccc1)c1cnc2sc(N3CCCCC3)nn2c1=O do in these assays?
p53ts 39C tox: -8.9%; p53ts 32C kill: -7.8%; IkB signaling: -2.1%

Results for COC(=O)CN1C(=O)CSc2ccc(S(=O)(=O)Nc3ccc(C)c(Cl)c3)cc21 ?
p53ts 39C tox: -14.1%; p53ts 32C kill: -4.9%; IkB signaling: inconclusive

How did CCc1ccc2oc(-c3cc(N)ccc3O)nc2c1 do in these assays?
FLuc inh: 1µM*; p53ts 39C tox: 12.6µM*; p53ts 32C kill: 12.6µM*; IkB signaling: inconclusive; IMPase cell inh: -6.1[1.84 µM]; Hsp90 Hop PPI: -8.6%

How did O=C(CSc1ncnc2ccccc12)c1ccc2c(c1)OCCO2 do in these assays?
IMPase cell inh: -5.0

Results for CCOc1ccc2nc(NC(=O)COC)sc2c1 ?
FLuc inh: 20µM*; p53ts 39C tox: inconclusive; p53ts 32C kill: inconclusive; IkB signaling: 8.0%; IMPase cell inh: 14.8; Hsp90 Hop PPI: -3.3%

What do the screens show for `Cc1cc(C(=O)Nc2cccc(C(=O)O)c2)oc1C`?
FLuc inh: 15.8µM*; p53ts 39C tox: inconclusive; p53ts 32C kill: inconclusive; IkB signaling: inconclusive; IMPase cell inh: -5.8; Hsp90 Hop PPI: -2.9%

What do the screens show for `CCOC(=O)COc1ccc(-c2nnc(-c3ccccc3)o2)cc1`?
FLuc inh: -9.7%; p53ts 39C tox: inconclusive; p53ts 32C kill: 10µM*; IkB signaling: inconclusive; IMPase cell inh: -4.8; Hsp90 Hop PPI: 2.5%

What do the screens show for `Cc1ccnc(NC(=O)CCC2CCCCC2)c1`?
FLuc inh: 20µM*; p53ts 39C tox: 12.6µM*; p53ts 32C kill: 12.6µM*; IkB signaling: inconclusive; IMPase cell inh: 9.1; Hsp90 Hop PPI: 2.6%

How did NC(N)=N/N=C(\c1ccc(Cl)cc1)C1CC1 do in these assays?
FLuc inh: 1.5%[11.4 µM]; p53ts 39C tox: -9.0%[9.22 µM]; p53ts 32C kill: -2.4%[9.22 µM]; IkB signaling: 2.6%[11.4 µM]; Hsp90 Hop PPI: -3.1%[11 µM]

Results for c1ccc2nc(-c3nc4ccccc4o3)ccc2c1 ?
FLuc inh: 1.26µM*; p53ts 39C tox: 5.01µM*; p53ts 32C kill: 5.01µM*; IkB signaling: inconclusive; IMPase cell inh: 6.5; Hsp90 Hop PPI: 14.1%

Results for Cc1ccc2scc(N3CCN(c4cccc(C(F)(F)F)c4)CC3)c(=O)c2c1 ?
p53ts 39C tox: inconclusive; p53ts 32C kill: -3.9%; IkB signaling: -1.1%

What do the screens show for `COc1cccc(-c2cc(N(C)Cc3ccco3)ncn2)c1`?
FLuc inh: -9.8%[2.29 µM]; p53ts 39C tox: 12.6µM*; p53ts 32C kill: inconclusive; IkB signaling: -0.8%[11.4 µM]; Hsp90 Hop PPI: -3.2%
